Mito fusion act = mitochondrial division inhibition or fusion activation; S. cerevisiae fusion-defective mutant growth rescue, CellTiterGlo 48 h; Potency, µM (series often up to 46.1 µM), most hits filed as activators; 320,000 tested, 0.23% active; AID 485298; also: nearly all actives have a fitted effect of over 45% in size
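Temperature-sensitive fusion-defective S. cerevisiae (e.g. fzo1-1, mgm1-5) were grown with compound in YPEG medium (3% ethanol, 3% glycerol) for 48 hours at 37C. Growth rescue was measured as viability by CellTiterGlo luminescence after 10 minutes at ambient.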
aSyn yeast inh = rescues yeast growth from alpha-synuclein toxicity | 370,000 tested, 0.14% active | Potency, µM (titrated, usually from 46.1 µM), most hits filed as activators | Yeast expressing alpha-synuclein, growth rescue, BacTiter-Glo, 24 h; also: nearly all actives have a fitted effect of over 65% in size
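Galactose-induced alpha-syn yeast (OD600=0.02, raffinose-pregrown) + pinned cpd, 24 hr, 30 deg C; growth by BacTiter-Glo luminescence. Growth restoration scores as activation.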
Abeta rescue = restores growth of yeast expressing A-beta42 peptide. 410,000 tested, 0.063% active. Potency, µM (doses to about 46.1 µM), usual class: activators. yeast expressing A-beta42, growth rescue, OD600, 48 h; response scale: 0% DMSO, 100% iron-clioquinol control; also: nearly all actives have a fitted effect of over 55% in size
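Growth rescue measured by 600 nm absorbance after 48 h yeast culture at 30 C with compound. Values normalized between DMSO and an equimolar ferric chloride plus clioquinol control.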
TDP-43 yeast inh = rescues yeast growth from TDP-43 toxicity | TDP-43 expressing yeast growth rescue, BacTiter-Glo, 24 h | Potency, µM (series often up to 46.1 µM), hits mostly activators | 410,000 tested, 1.8% active | AID 652104; also: nearly all actives have a fitted effect of over 50% in size
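In this qHTS, compounds that restore growth of yeast expressing TDP-43 appear as activators. Cells (OD600=0.02, galactose medium, raffinose-pregrown) are incubated with compound 24 hr at 30 deg C and growth is quantified by BacTiter-Glo.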
FUS suppressor = suppressors of FUS proteinopathy in yeast; S. cerevisiae FUS-expressing, growth rescue, OD600, 24 h; Potency, µM (highest dose often 76.6 µM), hits mostly activators; 390,000 tested, 0.24% active; AID 1347120; also: nearly all actives have a fitted effect of over 55% in size
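Cultures pregrown in 2.5% raffinose medium are shifted to minimal medium containing 2% galactose to express toxic FUS. Compounds are tested at several concentrations. After 24hr at 30C, growth is quantified at 600 nm absorbance.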
Each line names hits and unclear results; the compound was inactive in the other large screens. Rows were chosen to be rich in hits. Some 2.2% of all compounds tested hit in one or more screens of this group. Calls follow the shape of the dose curve; as a rule, active = well fitted curve in the direction sought with a large enough effect; inconclusive = small, poorly fitted or top-dose-only effect, or another doubt; inactive = no such curve, though single readings can be large; an effect the other way counts as inactive or inconclusive.

CC(C)Sc1cc(N2CCCC2)nc(-c2ccccc2Cl)n1	TDP-43 yeast inh 14µM
O=Cc1ccc(-c2cccc([N+](=O)[O-])c2)o1	none
O=c1c2ccccc2nnn1CSc1ccc2c(c1)OCCO2	aSyn yeast inh inconclusive, TDP-43 yeast inh 11µM
CCOc1ccc(Nc2cc(C)nc3nc(Cc4ccc(Cl)cc4)nn23)cc1	none (no result: Mito fusion act, aSyn yeast inh)
NS(=O)(=O)c1ccc(S(=O)(=O)c2ccccc2)nc1	none (no result: Mito fusion act)
N#Cc1ccccc1NC(=O)C1SC(=Nc2ccccc2)C(C(=O)Nc2ccc(Cl)cc2)=C1N (configuration not stated)	none
Cc1noc(C)c1COc1ccc(C(=O)NCC(c2c(F)cccc2Cl)N(C)C)cc1 (configuration not stated)	none
Cc1ccccc1NC(=O)c1c(Cl)nc(C)c(Cl)c1C	none
O=C(NCCOc1ccccc1Cl)c1cc(F)c(F)cc1Cl	TDP-43 yeast inh 8.9µM (no result: FUS suppressor)
O=C(CSCc1ccc(F)cc1)Nc1nc2c(s1)CCCC2	TDP-43 yeast inh 14µM
O=C1CCCCC1C(Nc1ccc(Br)cc1)c1ccccc1 (configuration not stated)	TDP-43 yeast inh 13µM
COc1cc(Nc2nc3ccccc3c3nnc(C)n23)cc(OC)c1	none (no result: Mito fusion act, aSyn yeast inh)
COc1ccc(C(CC(=O)NCc2ccc(Cl)cc2)N2Cc3ccccc3C2=O)cc1OC (configuration not stated)	none (no result: Mito fusion act, aSyn yeast inh)
COc1ccc2c(C)cc(SCn3nnc4ccccc4c3=O)nc2c1	aSyn yeast inh 3.5µM
CCC(Sc1nc2ccccc2c2nc(-c3ccccc3)nn12)C(=O)Nc1cccc(OC)c1 (configuration not stated)	none (no result: Mito fusion act, aSyn yeast inh)
CC(C)C[C@@H](CN1CCC[C@@H]1CN1C(=S)NC[C@@H]1Cc1ccc(O)cc1)N1C[C@H](Cc2ccc(O)cc2)N(CCc2ccccc2)C1=S	FUS suppressor 35µM (no result: Mito fusion act)
C#CCOCCOCCOCCNc1nc(N2CCN(C(=O)CCCCCCCCCCNC(=O)[C@H](CCCCN)n3cc(C)nn3)CC2)nc(N2CCN(C(=O)CCCCCCCCCCNC(=O)[C@H](CCCN=C(N)N)n3cc(C[C@@H](C)CC)nn3)CC2)n1	TDP-43 yeast inh inconclusive, FUS suppressor inconclusive
COc1ccc(CNC(=O)c2ccc(Sc3ccc(Cl)cc3)c(NC(C)=O)c2)c(OC)c1	TDP-43 yeast inh 22µM (no result: Mito fusion act, aSyn yeast inh)
O=C(C1COc2ccccc2O1)N1CCN(c2nc3ccccc3s2)CC1 (configuration not stated)	TDP-43 yeast inh 11µM
OC(C[n+]1cccc(Br)c1)c1ccccc1 (configuration not stated)	none (no result: Mito fusion act, Abeta rescue, TDP-43 yeast inh, FUS suppressor)
COc1cccc(CNC(=O)c2ccc(Cl)c(S(=O)(=O)N3CCOCC3)c2)c1	none
CC(C)c1ccc2oc(-c3ccc(Cl)c(NC(=O)c4cccs4)c3)nc2c1	none (no result: Mito fusion act)
COC(=O)c1cccc(CN2C(=O)C(C)Oc3ccc(C)cc32)c1 (configuration not stated)	TDP-43 yeast inh 18µM (no result: Mito fusion act)
CCCCN1C(C(=O)c2ccccc2)=C(OC(=O)CC)c2ccccc2S1(=O)=O	TDP-43 yeast inh 22µM (no result: Mito fusion act, aSyn yeast inh)
COc1ccc(C(=O)Sc2ccc(C)cc2)cc1OC	TDP-43 yeast inh 11µM
CC(NC(=O)C(=O)N1CCOCC1)C(c1cccs1)N1CCN(c2ccccc2)CC1 (configuration not stated)	none
O=C(CCNC(=O)c1ccc([N+](=O)[O-])cc1)Nc1ccccc1N1CCCCC1	none
CC(=O)Nc1ccc(SCc2ncc(-c3ccccc3)o2)cc1	Mito fusion act inconclusive

Bioassay records as filed in PubChem BioAssay.
